Data: PubChem BioAssay AID743279 (National Center for Advancing Translational Sciences (NCATS), 2014)
About 17,000 (4.7%) of roughly 360,000 compounds were called active. About 5% were inconclusive and are not listed. Many of the other results were omitted from the sample, so actives are more common in it than they were. Unmarked numbers belong to inactive results. Rule as the data show it: active = activity change below about -50%; inconclusive = mostly about -30% to -49%; inactive = weaker than that.

assay: qHTS for Inhibitors of Inflammasome Signaling: IL-1-beta AlphaLISA Primary Screen; conditions: THP-1 LPS/ATP IL-1B secretion, 16 h; at 57.5 µM, hits give low values
Procedure, shortened: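 Secreted IL-1B measured by AlphaLISA bead assay after 16 h compound exposure of THP-1 cells; compounds (final up to 57.5 uM) added 1 h before LPS (250 ng/mL) and ATP (1.25 mM) stimulation; lower signal means less secretion.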
% is scaled to controls: 0 for no effect and ±100 for the full control effect.

Row | SMILES | activity change
1 | COc1cc(CN2CCNC(=O)C2CC(=O)NCCc2ncccc2C)cc(OC)c1 (configuration not stated) | 16.2%
2 | CCNC(=S)Nc1ccc2c(c1)c(=O)n(C)n2Cc1ccc(Cl)cc1 | -17.7%
3 | COc1ccc(Cl)cc1-n1c(C)cc(C(=O)OCC(=O)N2CC(=O)Nc3ccccc32)c1C | -23.3%
4 | CC1CN(C(=O)CCC(=O)NC2CCN(Cc3ccccc3)CC2)c2ccccc2O1 (configuration not stated) | -3.91%
5 | CC(=O)NCC(=O)N1CCCC(C(=O)c2ccc3c4c(cccc24)CC3)C1 (configuration not stated) | -13.3%
6 | CCN(CCCNC(=O)CSc1cc(=O)n(C)c2cc(Cl)ccc12)Cc1ccccc1 | -66.3% (active)
7 | NC(c1ccccc1)c1csc(NC(=O)Nc2cccc(C(F)(F)F)c2)n1 (configuration not stated) | -106% (active)
8 | CC(=O)n1cc([C@H]2C=C(C(=O)N3CCOCC3)O[C@@H](OCc3ccc(CO)cc3)C2)c2ccccc21 | -1.15%
9 | CC(=O)NCCNC(=O)c1cc(-c2cccc3ccccc23)nc2ccccc12 | 0.0656%
10 | COc1cccc(-n2cc3c(c2-c2ccccc2)c(=O)n(C)c(=O)n3C)c1 | 18.5%
11 | CCCCn1c(N)c(N(CCOC)C(=O)c2cccc(OCc3ccccc3)c2)c(=O)[nH]c1=O | -4.76%
12 | CCCCN(Cc1ccccc1)C(=O)C1CCN(Cc2sccc2C)CC1 | -20.5%
13 | CCOC(=O)N(Cc1ccccc1)C1CC1 | 8.58%
14 | C=CCn1c2ccccc2c2nnc(SCc3[nH]c(=O)[nH]c3C(=O)CCCCC(=O)OCC)nc21 | -80.5% (active)
15 | O=C(CN1CCN(C(=O)c2ccco2)CC1)Nc1ccc2c(c1)OCO2 | 21.4%
16 | CCc1nc2ccc(C(=O)Nc3ccc(OC)c(OC)c3)cn2c1N(C)C(=O)c1cccc(OC)c1 | -8.18%
17 | COc1cc2c(C(=O)N3CCN(C)CC3)c(CSc3ccccc3)n(C)c2cc1Br | -60.2% (active)
18 | CC(C)N(C(=O)[C@H]1C[C@H](CC(=O)NCCC2=CCCCC2)C(=O)N2CCc3c([nH]c4cc(CCC(=O)N(C)C)ccc34)[C@]12C)C(C)C | -51.9% (active)
19 | Cc1ncoc1C(=O)N1CCCC(C(=O)c2ccc3c4c(cccc24)CC3)C1 (configuration not stated) | -21.9%
20 | CC(C[N+](C)(C)C)OC(N)=O (configuration not stated) | 8.81%
21 | CC(=O)c1nc2ccccc2n1Cc1ccccc1 | 24.8%
22 | Cc1ccc(-c2cnc(C(O)c3cc(Cl)cc(Cl)c3)[nH]2)cc1 (configuration not stated) | 6.64%

Row | SMILES | activity change
23 | CS(=O)(=O)c1sc2nc(-c3ccccc3)cc(-c3ccccc3)c2c1N | -67.8% (active)
24 | CCN(CC)C(=O)C1=C(C)N(Cc2ccccc2)C(=O)C(CC(=O)NC(c2ccccc2)c2ccccc2)C1 (configuration not stated) | -15.6%
25 | CCS(=O)(=O)N1CCN(C(=O)c2cccs2)CC1 | 38.7%
26 | Clc1cccc(Cc2c(-c3cccc(Cl)c3)nc3ccc(Cl)cn23)c1 | 64.9%
27 | CC(=O)Nc1ccc(Nc2c3ccccc3nc3ccccc23)cc1 | -98.2% (active)
28 | O=C(Nc1ccc(Cl)cc1)Nc1nnc(/C=C/c2ccccc2)s1 | 11.5%
29 | COc1ccc(CN(C)C(=O)Cc2c[nH]c3ccccc23)c(OC)c1OC | 5.58%
30 | Cc1ccc(S(=O)(=O)N[C@H](CO)C(C)C)cc1 | -19.8%
31 | CN(C)C(CNC(=O)c1cccc(S(=O)(=O)N2CCc3ccccc3C2)c1)c1ccccc1 (configuration not stated) | -16.7%
32 | COc1cc(C(=O)N2CCN(C)CC2)cc(OC)c1OC | 42.7%
33 | COc1ccc(CN2C(=O)C(CC(=O)NC3CCCCC3)CC(C(=O)N3CCOCC3)=C2C)cc1 (configuration not stated) | -7.47%
34 | CC1(c2cccc([N+](=O)[O-])c2)CC(C)(C)N(C(=O)c2ccccc2)c2ccccc21 (configuration not stated) | -2.13%
35 | CCn1nc(C)c(NC(=O)/C=C/c2ccc(OC)c(COc3ccc(Br)cc3)c2)c1C | -50.3% (active)
36 | CC(=NNC(N)=O)C1CC2CCC1CC2 (configuration not stated) | -5.84%
37 | COc1cnn(-c2ccc([N+](=O)[O-])cc2)c(=O)c1Cl | -16.9%
38 | O=C(Cc1ccc(Cl)c(Cl)c1)Nc1ccc(SC(F)F)cc1 | -96% (active)
39 | CCOC(=O)/C(=N\Nc1ccccc1[N+](=O)[O-])c1csc(Nc2ccccc2)n1 | 1.73%
40 | CCc1nc2c(OCc3ccc(C(=O)OC)cc3)cccn2c1N(C)C(=O)C(C)C | -12%
41 | C[C@H]1CN([C@@H](C)CO)C(=O)CCCn2cc(nn2)CO[C@@H]1CN(C)S(=O)(=O)c1ccc(-c2ccccc2)cc1 | 0%
42 | Cc1nc(N)sc1N=Nc1c(C)n(C)n(-c2ccccc2)c1=O | 15.5%
43 | COc1ccc(C(=O)OCC(=O)Nc2cc(C)on2)cc1F | 10.7%
44 | O[C@@H]1C[C@H](c2ccccc2)N(Cc2cccs2)C[C@H]1n1cc(C2CC2)nn1 | -20.7%

Row | SMILES | activity change
45 | COc1ccc(C(NC(=O)C2CCN(CCCc3ccccc3)CC2)c2cccs2)cc1 (configuration not stated) | -24%
46 | COc1ccc(OCC(=O)Nc2ccc(N3CCC(C)CC3)cc2)cc1 | 2.27%
47 | CCCCN1CC(C)(C)[C@H](CC(=O)Nc2ccc(Br)cc2)C1=O | -25.6%
48 | CCOC(=O)[C@]12CCCC=C1N(CCC1=CCCCC1)C(=O)[C@H](CC(=O)NCCCOC)C2 | 60.5%
49 | CN(Cc1c(F)cccc1Cl)C(=O)COC(=O)Cn1cnc2ccccc2c1=O | 12.8%
50 | COc1ccc(NC(=S)NCC2CCN(c3ccc(OC)cc3)C2)cc1 (configuration not stated) | -82.6% (active)
51 | CC[C@@]12C(=O)N(c3ccccc3)C(=O)N1[C@H](c1ccc(Br)cc1)[C@@H]1C(=O)N(C(C)(C)C)C(=O)[C@@H]12 | 12%
52 | Cc1cccc(OP(=O)(Nc2c(C)n(C)n(-c3ccccc3)c2=O)Oc2cccc(C)c2)c1 | -27.9%
53 | CCOC(=O)c1ccc(NC(=O)c2nc[nH]c2C(=O)NCc2ccccc2)cc1 | 7.09%
54 | CN(C)CCOc1ccc(Cl)cc1C(C)(C)C | -13.6%
55 | Cc1cc(C)c(S(=O)(=O)NN=C2c3ccccc3[C@H]3Cc4csc[n+]4[C@@H]23)c(C)c1 | -3.78%
56 | COc1cc(CNc2ncnc3c2ncn3[C@H]2CN(Cc3cccs3)C[C@@H](CO)O2)cc(OC)c1OC | 0.705%
57 | O=C(NN=Cc1ccc2c(c1)CCC2)c1ccccc1O | -24.6%
58 | CCOC(=O)[C@]12CCCC=C1N(CCC1=CCCCC1)C(=O)[C@H](CC(=O)N1CCSCC1)C2 | 15.1%
59 | CN(C)S(=O)(=O)Oc1ccccc1C(=O)Nc1ccccc1Cl | 3.38%
60 | COc1ccc(CS(=O)/C(Cl)=C(/Cl)C(=O)Nc2ccc(OC)nc2)cc1 (configuration not stated) | -105% (active)
61 | COCCNC(=O)CN(Cc1ccco1)C(=O)CCC(=O)Nc1nccs1 | -4.97%
62 | Cc1nn(-c2ccccc2)c(Cl)c1/C=C/C(=O)c1ccc(O)cc1 | -94.5% (active)
63 | COC(=O)c1sc(-c2ccc(C(C)(C)C)cc2)cc1NC(=O)/C=C/C(=O)O | -98.5% (active)
64 | Cc1cc(C)cc(Oc2nc3c(C)cccn3c(=O)c2/C=C(\C#N)C(=O)NC2CCS(=O)(=O)C2)c1 (configuration not stated) | -109% (active)
65 | Cc1nc2ccc(C(=O)N(C)CC3CCCN(CCc4ccc(Cl)cc4)C3)cc2[nH]1 (configuration not stated) | 8.01%
66 | Clc1ccccc1Nc1nc(NCc2cccs2)nc2ccsc12 | 42.9%

Row | SMILES | activity change
67 | CCOc1ccc(C(O)Cc2nc3ccccc3n2C)cc1 (configuration not stated) | -16%
68 | O=C(CC1SC(N2CCCC2)=NC1=O)Nc1ccc(C(=O)NCCc2ccc(F)cc2)cc1 (configuration not stated) | 17.8%
69 | COc1cccc(CN(C)CC(O)COC(c2ccccc2)c2ccccc2C)c1 (configuration not stated) | -77% (active)
70 | Cc1ccc(N(C(=O)Cc2cccs2)C(C(=O)NCC2CCCO2)c2ccncc2)cc1 (configuration not stated) | -6.16%
71 | COc1ccc(-c2nnc(-c3ccc4ccccc4c3)o2)cc1 | -20.9%
72 | O=C(CNC(=O)N1CC(=O)Nc2ccccc21)Nc1ccc(Br)cc1F | 16.8%
73 | COc1cccc(/C=C2\C=C(c3ccc(C)cc3)OC2=O)c1OC(C)=O | -5.9%
74 | CCN(CC)CCNC(=O)C1c2ccccc2C(=O)N(C)C1c1cn(C)c2ccccc12 (configuration not stated) | 6.05%
75 | CCN(CC(=O)Nc1c(F)cccc1F)C(=O)c1ccc(S(=O)(=O)N2CCCCC2)cc1 | -1.87%
76 | N#CCSc1ccccc1NC(=O)CN1C(=O)NC(CCc2ccccc2)C1=O (configuration not stated) | 12.1%
77 | CC(Nc1nc(N2CCOCC2)nc2ccccc12)c1ccccc1 (configuration not stated) | 0%
78 | COc1cccc(C(O)c2nc(-c3ccc(C)c(C)c3)cs2)c1 (configuration not stated) | 27%
79 | Fc1ccc2[nH]c3c(N4CCSCC4)ncnc3c2c1 | -62% (active)
80 | CS(=O)(=O)N1CCCC(C(=O)Nc2ccccc2C(F)(F)F)C1 (configuration not stated) | 8.14%
81 | O=S1(=O)CC(N2CCN(Cc3ccccc3F)CC2)CN1Cc1cn(Cc2cccc(C(F)(F)F)c2)nn1 (configuration not stated) | -6.73%
82 | CC(C)(O)C1=C[N+](=O)CC=C1 | 16.1%
83 | COc1ccc(NC(=S)Nc2ccc(S(N)(=O)=O)cc2)c(C)c1 | -12.2%
84 | c1ccc(-c2ccccc2OCCN2CCCCC2)cc1 | -0.581%
85 | CN(C)c1ccc(S(=O)(=O)NCC(=O)NCC2CCCCC2)cc1[N+](=O)[O-] | 8.52%
86 | NS(=O)(=O)c1ccc(CCNS(=O)(=O)c2cccc3cccnc23)cc1 | 7.82%
87 | COc1ccc(OC)c(C(=O)c2coc3ccc(OC)cc23)c1 | 5.54%
